# Source: PubChem BioAssay (NCATS)
# Records with an inconclusive call do not appear. A number with no mark means an inactive call. The source made the active and inactive calls. Calls follow the shape of the dose curve; as a rule, active = well fitted inhibition curve with a large enough effect; inconclusive = small, poorly fitted or top-dose-only effect; inactive = flat fitted curve, though single readings scatter.
# How the values were obtained:
# [1] = qHTS profiling for inhibitors of Plasmodium falciparum proliferation (AID 504749);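 as to activity, negative = inhibition: 0% = DMSO vehicle and full inhibition = artemisinin control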; as to all read-outs here: nearly all actives have a fitted effect of over 60% in size; details: P. falciparum in erythrocytes, SYBR Green DNA, 72 h; for activity, negative = inhibition: at 28.7 µM (top of the series)
# In short: (§1)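 SYBR Green fluorescence (ex 485 nm, em 535 nm) reports parasite DNA after 72 h compound exposure of infected red cells at 0.3% parasitemia, 2.5% hematocrit; signal normalized to 0.29 uM artemisinin and vehicle wells.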
# 3D7 = assay: as above; details: P. falciparum in erythrocytes, SYBR Green DNA, 72 h; series mostly up to 28.7 µM
# In short: as §1
# 7G8 = assay: as above; details: P. falciparum in erythrocytes, SYBR Green DNA, 72 h; series mostly up to 28.7 µM
# In short: as §1
# Potency is read from the fitted curve at half-maximal effect.
SMILES,Potency ([1]; parasite line A),Potency (3D7),Potency (7G8),"activity, negative = inhibition ([1]; parasite line A)","activity, negative = inhibition ([1]; parasite line B)"
CN1[C@@H]2CC[C@H]1CC(OC1c3ccccc3CCc3ccccc31)C2 (some centres undefined),3.98 µM (active),inactive,3.98 µM (active),–,–
CCC1C(C)=NN=C(c2ccc(OC)c(OC)c2)c2cc(OC)c(OC)cc21 (centres undefined),–,inactive,14.1 µM (active),12.9%,13.3%
Cc1sc2ccccc2c1CC1=NCCN1,–,inactive,10 µM (active),5.82%,-2.48%
ClCC1CO1 (centres undefined),–,inactive,inactive,2.63%,-1.12%
C=CCN1CC[C@]23c4c5ccc(O)c4O[C@H]2[C@@H](O)C=C[C@H]3[C@H]1C5,–,inactive,inactive,-14.2%,6.2%
CNC1(c2ccccc2Cl)CCCCC1=O (centres undefined),–,inactive,inactive,12.4%,–
CCCCCCCCCC(=O)O[C@H]1CC[C@H]2[C@@H]3CCC4=CC(=O)CC[C@]4(C)[C@H]3CC[C@]12C,–,–,inactive,8.28%,-5.1%
N#CC1(N2CCCCC2)CCCCC1,–,inactive,inactive,7.09%,1.5%
CCNC(C)Cc1cccc(C(F)(F)F)c1 (centres undefined),–,inactive,inactive,6.39%,–
C=CCN1CCC23c4c5ccc(O)c4O[C@H]2C(=O)CC[C@@]3(O)C1C5 (some centres undefined),–,inactive,inactive,8.48%,-7.58%
N#CN,–,inactive,inactive,10.5%,6.79%
CNC(=O)OCC[N+](C)(C)C,–,inactive,inactive,18.2%,8.99%
